B-score data for 93 compounds are collected here from PubChem BioAssay AID449739 (Vanderbilt High Throughput Screening Facility, 2010).

The whole screen tested about 100,000 compounds, of which about 4,200 (4.2%) were called active. The sample as a whole holds a higher share of actives than the screen did. Unmarked numbers belong to inactive results.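 How the source made its calls: active means single-dose well whose peak fluorescence ratio is a statistical outlier from its plate by either plate-standardised score or position-corrected B-score; inactive means the rest.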

Sequence of Voltage-dependent T-type calcium channel subunit alpha-1H (Homo sapiens) (O95180 whole entry, looked up): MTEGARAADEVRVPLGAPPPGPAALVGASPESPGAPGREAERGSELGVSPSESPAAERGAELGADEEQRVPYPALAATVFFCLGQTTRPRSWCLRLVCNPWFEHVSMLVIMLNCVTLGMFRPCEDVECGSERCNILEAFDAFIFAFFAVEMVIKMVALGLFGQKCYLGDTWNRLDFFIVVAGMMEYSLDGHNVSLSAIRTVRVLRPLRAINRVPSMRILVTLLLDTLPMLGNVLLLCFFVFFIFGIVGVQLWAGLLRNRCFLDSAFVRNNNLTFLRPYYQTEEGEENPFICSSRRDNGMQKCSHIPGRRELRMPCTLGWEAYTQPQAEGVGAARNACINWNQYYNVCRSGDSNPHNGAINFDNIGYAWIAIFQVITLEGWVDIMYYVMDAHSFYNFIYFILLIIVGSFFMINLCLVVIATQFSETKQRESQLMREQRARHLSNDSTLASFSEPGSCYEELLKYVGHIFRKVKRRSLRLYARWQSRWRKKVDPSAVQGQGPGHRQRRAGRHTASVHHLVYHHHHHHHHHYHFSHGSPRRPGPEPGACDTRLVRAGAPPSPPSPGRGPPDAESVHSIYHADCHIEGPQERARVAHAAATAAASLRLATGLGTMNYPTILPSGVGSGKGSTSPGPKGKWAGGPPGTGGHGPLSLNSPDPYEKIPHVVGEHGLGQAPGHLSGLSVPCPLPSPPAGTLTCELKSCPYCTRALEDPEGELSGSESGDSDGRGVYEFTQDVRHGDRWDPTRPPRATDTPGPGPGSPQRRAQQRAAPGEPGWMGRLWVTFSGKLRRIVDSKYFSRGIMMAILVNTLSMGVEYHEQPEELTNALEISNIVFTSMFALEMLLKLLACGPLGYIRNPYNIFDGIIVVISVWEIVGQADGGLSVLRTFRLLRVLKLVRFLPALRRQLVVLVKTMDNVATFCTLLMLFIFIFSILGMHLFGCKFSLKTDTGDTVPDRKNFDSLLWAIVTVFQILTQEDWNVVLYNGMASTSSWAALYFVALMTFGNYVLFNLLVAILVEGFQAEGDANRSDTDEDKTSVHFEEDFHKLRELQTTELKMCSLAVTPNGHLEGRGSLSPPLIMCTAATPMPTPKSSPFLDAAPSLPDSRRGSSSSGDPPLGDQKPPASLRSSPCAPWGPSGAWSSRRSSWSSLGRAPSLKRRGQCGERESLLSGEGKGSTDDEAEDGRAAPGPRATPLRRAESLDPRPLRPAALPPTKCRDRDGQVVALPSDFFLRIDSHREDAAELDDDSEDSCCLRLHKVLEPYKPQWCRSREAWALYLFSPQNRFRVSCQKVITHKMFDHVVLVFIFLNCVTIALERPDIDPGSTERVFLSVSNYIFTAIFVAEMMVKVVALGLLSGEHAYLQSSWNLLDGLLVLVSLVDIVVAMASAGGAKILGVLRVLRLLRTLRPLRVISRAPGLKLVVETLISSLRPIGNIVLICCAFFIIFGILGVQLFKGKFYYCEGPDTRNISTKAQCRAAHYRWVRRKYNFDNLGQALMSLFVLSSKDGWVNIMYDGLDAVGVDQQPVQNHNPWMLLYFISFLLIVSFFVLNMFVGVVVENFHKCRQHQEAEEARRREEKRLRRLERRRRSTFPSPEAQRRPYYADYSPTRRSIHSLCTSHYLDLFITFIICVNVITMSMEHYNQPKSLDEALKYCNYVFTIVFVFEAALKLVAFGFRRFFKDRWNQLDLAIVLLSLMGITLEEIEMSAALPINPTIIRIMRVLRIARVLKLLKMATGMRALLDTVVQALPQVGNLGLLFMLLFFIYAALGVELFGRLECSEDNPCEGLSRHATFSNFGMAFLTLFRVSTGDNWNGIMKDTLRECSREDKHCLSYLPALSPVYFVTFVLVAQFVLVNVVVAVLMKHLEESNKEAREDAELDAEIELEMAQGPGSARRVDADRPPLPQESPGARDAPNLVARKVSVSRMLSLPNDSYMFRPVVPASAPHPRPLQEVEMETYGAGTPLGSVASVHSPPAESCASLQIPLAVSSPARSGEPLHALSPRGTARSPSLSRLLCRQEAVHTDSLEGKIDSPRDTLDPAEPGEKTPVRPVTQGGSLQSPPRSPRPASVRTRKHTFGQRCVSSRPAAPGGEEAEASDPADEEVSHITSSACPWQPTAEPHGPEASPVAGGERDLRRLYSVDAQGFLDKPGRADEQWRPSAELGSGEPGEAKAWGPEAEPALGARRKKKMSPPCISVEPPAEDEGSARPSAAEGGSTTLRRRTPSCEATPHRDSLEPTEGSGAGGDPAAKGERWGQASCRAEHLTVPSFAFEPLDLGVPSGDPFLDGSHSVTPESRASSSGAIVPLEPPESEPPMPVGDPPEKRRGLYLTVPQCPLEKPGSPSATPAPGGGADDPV

This experiment has as its target Voltage-dependent T-type calcium channel subunit alpha-1H (Homo sapiens) (UniProt O95180). The experiment in a line: Cav3.2 calcium influx blockers – cell-based, Fluo-4 calcium fluorescence, FDSS, MLSMR library, primary screen (AID 449739). The settings on record: Cav3.2-expressing cells, at 10 µM, hits give low values.
Take `CCOC(=O)c1sc(NC(=O)CSc2nc3c(c(=O)n2-c2ccccc2)SCC3)c(C(=O)OCC)c1C`: the B-score was -0.157.

Take `CCCCN1C(N)=NC[C@@H]1Cc1ccccc1`: the B-score is -0.563.

With `CC1(OC(=O)CCc2ccccc2)C(=O)C=C2C=C(c3ccc(C#N)cc3)N(CCc3ccccn3)C=C2C1=O` (stereo not drawn), the B-score is 0.634.

For `Cc1nn(-c2ccccc2)c(C)c1C(=O)OCC(=O)NC(=O)NC1CCCCC1`, the B-score is -5.85 (active).

As for `CC1=CC(C)(C)Nc2ccc(OC(=O)C(Cc3ccccc3)N3C(=O)C4CCCCC4C3=O)cc21` (stereo not drawn), the B-score is -5.23 (active).

On to `Cc1ccccc1NC(=S)Nc1cccc([N+](=O)[O-])c1`, for which the B-score is -0.107.

Regarding `COC(=O)C1=C(C(=O)OC)[C@@H]2N(C)c3ccccc3[C@@]23C[C@@H](C(=O)OC)N(C(=O)c2ccco2)C3=N1`, the B-score was 0.92.

As for `COc1cccc(N(CC(=O)Nc2cccc(N(C)S(C)(=O)=O)c2)S(C)(=O)=O)c1`, the B-score is -1.19.

Consider `O=C(NCc1ccccc1)c1onc(CSc2ccncc2)c1C(=O)NCc1ccccc1`, for which the B-score was -0.591.

As for `CC(=O)c1ccc(Cc2ncc(C(F)(F)F)cc2Cl)s1`, the B-score is -0.288.

Consider `CCCC(=O)Nc1nc2ccc(NC(=O)c3cccnc3)cc2s1`, for which the B-score was -0.392.

Take `COc1ccc(-c2nc3ccccc3n2CCC(C)C)cc1OC`: the B-score is -6.94 (active).

For `Cn1cc([N+](=O)[O-])c(C(=O)Nc2ccc3c(c2)OCCO3)n1`, the B-score is 0.353.

Regarding `Cn1c(=O)c2c(nc(SCC(=O)Nc3ccccc3N3CCCCC3)n2C)n(C)c1=O`, the B-score is -0.936.

On to `COc1ccc(OCC(=O)NN2Cc3ccccc3C2=N)cc1`, for which the B-score is 0.0596.

Consider `Cc1cccc(C)c1NC(=O)CSc1nnc(-c2ccccc2)n1Cc1ccc2c(c1)OCO2`, for which the B-score was -6.18 (active).

For the compound `CS(=O)(=O)n1nc(-c2ccccc2)nc1NCc1ccco1`, the B-score is 0.406.

Consider `CCOc1ccc(C(=O)NC2CCN(C(=O)Nc3ccccc3OC)CC2)cc1`, for which the B-score was 1.41.

Consider `Oc1ccc2ccc3cccc[n+]3c2c1`, for which the B-score is -10 (active).

Consider `COC(=O)C1=C(C)Nc2ncnn2C1c1ccco1` (stereo not drawn), for which the B-score is -0.126.

For the compound `CC1Cc2ccccc2N1CC(=O)Nc1ccc2c(c1)OC(F)(F)O2` (stereo not drawn), the B-score is -4.17 (active).

With `CCOC(=O)C1=C(CNC2CCCCC2)NC(=O)NC1c1cc(C)ccc1C` (stereo not drawn), the B-score was -3.93 (active).

As for `O=C(CN1CCN(c2ncc(C(F)(F)F)cc2Cl)CC1)Nc1ccc2c(c1)OCO2`, the B-score is -1.4.

For the compound `O=C(CCCC(=O)N(CC(=O)NC1CCCC1)Cc1ccccc1Cl)Nc1ccccn1`, the B-score is -1.66.

In the case of `CCOC(=O)C1=C(CSc2nccn2C)NC(=O)NC1c1ccc(OC)cc1` (stereo not drawn), the B-score was 0.905.

As for `CCCSc1nc2c(c(=O)[nH]c(=O)n2C)n1CCc1ccccc1`, the B-score was -0.0804.

As for `COc1ccc2c(c1)CC[C@@H]1[C@@H]2CC[C@]2(C)C(=O)CC[C@@H]12`, the B-score was -0.311.

For `O=C(Nc1nnc(CCOCCOCCc2nnc(NC(=O)c3ccco3)s2)s1)c1ccco1`, the B-score was 0.766.

In the case of `CC1(C)Cc2ccccc2-c2nc(CN3CCOCC3)[nH]c(=O)c21`, the B-score is -0.167.

Regarding `CC(=O)c1cnn(-c2cc(Oc3ccc(F)cc3)ncn2)c1C`, the B-score was -0.109.

For the compound `COc1ccc(-c2cn(-c3ccc(C)cc3)c(=O)n2CC(=O)Nc2ccc(OC)c(OC)c2)cc1`, the B-score is -1.46.

Turning to `O=C(CC1N=C2c3ccccc3N=C(SCc3ccccc3Cl)N2C1=O)NCc1ccco1` (stereo not drawn), the B-score was -4.98 (active).

Take `CC(=O)NS(=O)(=O)c1ccc(NC(=O)/C=C/c2ccccc2Cl)cc1`: the B-score is -1.8.

Turning to `CCS(=O)(=O)c1ccc2oc(SCC(=O)N3c4ccccc4CC3C)nc2c1` (stereo not drawn), the B-score is 0.393.

As for `FC(F)(F)c1cccc(NC(=S)Nc2cccc(Cl)c2)c1`, the B-score was -7.17 (active).

For `COC(=O)C(CC(=O)Nc1cc(C)ccc1C)Nc1ccccc1OC` (stereo not drawn), the B-score is -0.376.

On to `C#Cc1ccc([C@@H]2C=C(C(=O)O)O[C@H](OCCCCO)C2)cc1`, for which the B-score was -1.58.

`COc1ccc(-c2nn(-c3ccccc3)cc2C(=O)Nc2nccs2)cc1OC`: the B-score was -3.24.

For the compound `C=CCn1c(N)cc(=O)nc1SCC(=O)Nc1cccc2ccccc12`, the B-score is -0.0155.

On to `CCCc1[nH]nc2c1C(c1c(C)nn(-c3ccccc3)c1Cl)C(C#N)=C(N)O2` (stereo not drawn), for which the B-score was -4.44 (active).

Take `CC(C)C(=O)N1CCC2(CC1)Oc1ccc(F)cc1C(=O)C21CC(c2ccccc2)=NO1` (stereo not drawn): the B-score was -0.517.

For `COCCCn1c(SCc2cccc(OC)c2)nc2cc(OC)c(OC)cc2c1=N`, the B-score is -0.819.

For the compound `CC(=O)n1cc([C@@H]2C=C(C(=O)N3CCN(Cc4ccc5c(c4)OCO5)CC3)O[C@H](OCc3ccc(CO)cc3)C2)c2ccccc21`, the B-score was -1.49.

For the compound `CCCCCCCCCCCCN1[C@@H](CC(C)=O)c2cc(F)cc(F)c2S1(=O)=O`, the B-score was -0.475.

As for `Cc1[nH]c2ccccc2c1C(=O)COC(=O)C(C)C`, the B-score was 0.085.

In the case of `O=S(=O)(NCc1cccnc1)c1ccc(Cl)nc1`, the B-score is 0.0815.

As for `O=c1cc(N2CCN(Cc3ccccc3)CC2)c(-c2ccccc2)n[nH]1`, the B-score was 0.119.

As for `O=C(c1ccccc1)c1cccn1CC(=O)N1CCN(c2ccc(F)cc2)CC1`, the B-score is -6.62 (active).

As to `Cc1ccc(CNC(=O)C2CC(c3ccccc3[N+](=O)[O-])=NO2)o1` (stereo not drawn), the B-score was -1.03.

Consider `Cc1nnsc1S(=O)(=O)Cc1ccccc1Cl`, for which the B-score is 0.123.

On to `COc1ccc(-c2cc(C(=O)n3cnc4ccccc43)c3ccccc3n2)cc1`, for which the B-score is -0.0392.

Take `Cc1cccc(OCc2nnc(SCc3nc4cc(C(F)(F)F)ccc4c(=O)[nH]3)o2)c1`: the B-score is -1.8.

For `CS(=O)(=O)N(CC(=O)N1CCN(c2ccc(F)cc2)CC1)C1CCCCC1`, the B-score is 1.32.

For the compound `CC(=O)Nc1ccn(Cc2c(F)cccc2Cl)n1`, the B-score is -0.881.

In the case of `NC(=O)CSc1c[nH]c2ccccc12`, the B-score is 0.666.

Turning to `C[C@@H](C(=O)N1CCNCC1)n1cc(CCC(=O)O)nn1`, the B-score was 0.81.

Turning to `CN(C)/C=C(\C#N)C(=O)c1cccnc1Oc1ccc(F)cc1F`, the B-score was 0.526.

With `COc1cnc(SCc2ccc(Cl)c(Cl)c2)nc1Cl`, the B-score is -1.35.

For the compound `C=CCSc1nnc2c(n1)-c1cccc3cccc-2c13`, the B-score is 0.673.

With `O=C(Nc1cccc2ncccc12)c1ccc(-c2ccc(Cl)cc2Cl)o1`, the B-score is -0.641.

For `Cc1ccc(CNC(=O)c2ccccc2CCc2ccccc2)cc1`, the B-score was 0.145.

Consider `COC(C[C@@H](O)[C@H](C)[C@H](O)COCc1ccccc1)OC`, for which the B-score was 0.321.

Regarding `COCCCn1c(SCC(=O)Nc2ccccc2)nnc1-c1ccncc1`, the B-score was -1.03.

Take `N=c1ccn(CC(=O)NC(N)=O)c2ccccc12`: the B-score was 1.07.

As for `CC(=O)c1cnc(SCCN2C(=O)c3ccccc3C2=O)nc1C`, the B-score is -0.173.

On to `CCOC(=O)c1cc2n(c1C)-c1ccccc1C2=O`, for which the B-score is -0.985.

Regarding `CCOC(=O)c1cc2n(c1N)-c1ccccc1C2=O`, the B-score is -9.74 (active).

Regarding `CCOC(=O)Nc1ccccc1N1C(=O)c2ccccc2C1=O`, the B-score is 0.477.

In the case of `CN(NC(=O)c1ccccc1)c1nc2ccccc2nc1C(F)(F)F`, the B-score is -0.171.

As to `COc1ccc(C(=O)NN(C)c2nc(-c3ccccc3)cc(C)c2S(C)(=O)=O)cc1`, the B-score is 1.17.

Regarding `CSc1nc(N(C)NC(=O)c2cccc(C)c2)c2ccccc2n1`, the B-score was -7.16 (active).

Consider `CCc1ccccc1NC(=O)/C(=C/c1ccccc1)c1ccccc1`, for which the B-score was -4.21.

As for `O=C(/C=C/c1ccccc1)c1ccccc1O`, the B-score is 0.49.

Consider `O=C(/C=C/c1ccccc1)N/C(=C/c1ccccc1)C(=O)Nc1ccccc1O`, for which the B-score was -8.64 (active).

Turning to `COC(=O)c1c(-c2ccsc2)oc2ccc(-c3cc(OC)c(OC)c(OC)c3)cc12`, the B-score was -0.846.

Turning to `CCO[C@@H]1OC(C(=O)N2CCOCC2)=C[C@H](C)[C@H]1CCCO`, the B-score was 0.155.

`Cc1ccc(NC(=O)N2CCSc3ccccc32)cc1`: the B-score is -0.746.

On to `Cc1ccc(CN(N=Nc2nonc2N)c2nonc2N)c(C)c1`, for which the B-score was -6.83 (active).

As to `c1ccc(COc2ccccc2CNCc2cccnc2)cc1`, the B-score is -0.314.

Take `CC1(C)CC(=O)C(C=NCCN2CCN(C(=S)Nc3cccc(Cl)c3)CC2)=C(O)C1`: the B-score was -0.563.

In the case of `Cc1ccc(C)c(CSc2nc(-c3ccco3)nc3c2c(=O)n(C)c(=O)n3C)c1`, the B-score was -0.668.

For the compound `COc1ccc(CNC(=O)C2CC(c3ccc(C(F)(F)F)cc3)=NO2)cc1` (stereo not drawn), the B-score is -2.34.

Consider `O=C(C1=C[C@H](c2coc3ccccc3c2=O)C[C@H](OCc2ccc(CO)cc2)O1)N1CCN(Cc2ccccc2)CC1`, for which the B-score was -1.94.

In the case of `O=C1NC[C@@H](Cc2ccc(O)cc2)N(CCc2cccc(F)c2)C1=O`, the B-score was -1.22.

`CCN1C(=O)N[C@@H](c2ccccc2)C(C(=O)OC)=C1C`: the B-score was -0.116.

For the compound `COC(=O)C1=C(C)N(C)C(C)=C(C(=O)OC)C1c1cccc(Br)c1`, the B-score was -4.38 (active).

As for `COCCN1C(=O)N[C@@H](c2ccccc2)C(C(=O)OC)=C1C`, the B-score was 0.0333.

For `CCc1ccc(/C=N/NC(=O)c2ccc(OC3CCCC3)cc2)s1`, the B-score was -0.109.

For the compound `CCOC(=O)C1=C(CN2CCc3ccccc32)NC(=O)NC1c1cc(C)ccc1C` (stereo not drawn), the B-score was 0.647.

As to `CCOC(=O)C1=C(CN2CCc3ccccc32)NC(=O)NC1c1cccc([N+](=O)[O-])c1` (stereo not drawn), the B-score is -1.81.

For the compound `CCOC(=O)C1=C(CN2CCc3ccccc32)NC(=O)NC1c1ccc(Cl)cc1` (stereo not drawn), the B-score was -5.78 (active).

As to `COC(=O)CN(c1nc(C)c(Cl)c(OC)n1)S(=O)(=O)c1ccc(C)cc1`, the B-score is -3.54 (active).

Regarding `CC1Cc2ccccc2N1C(=O)CSc1nc2ccccc2o1` (stereo not drawn), the B-score is -4.15 (active).
